Source: PubChem BioAssay (NCATS)
“And” between values parts separate entries of the source, which are not always exact repeats. Equal entries are not always repeated. Records with an inconclusive call do not appear. A structure can be active in one record and inactive in another. The source made the active and inactive calls. The call rests on the fitted dose curve; in most records, active means well fitted curve in the direction sought with a large enough effect; inconclusive means small, poorly fitted or top-dose-only effect, or another doubt; inactive means no such curve, though single readings can be large; an effect the other way counts as inactive or inconclusive.

Assays:
[1] = Viability qHTS for spleen associated tyrosine kinase inhibitor (SYKi) naive MV4-11 cells (AID 1963823); details: MV4-11 AML viability, CellTiter-Glo luminescence, 72 h; series mostly up to 45 µM; further: nearly all actives have a fitted effect of over 40% in size
Method in brief: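 Compounds were dispensed acoustically onto plates, MV4-11 cells (SYKi-naive) added at 500 per well, and plates incubated 72 hr at 37 C. CellTiter-Glo was added and luminescence measured after 10 min.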

[2] = Viability qHTS for spleen associated tyrosine kinase inhibitor (SYKi) drug resistant MV4-11 cells (AID 1963824); details: SYKi-resistant MV4-11 viability, CellTiter-Glo, 72 h; series mostly up to 45 µM; further: nearly all actives have a fitted effect of over 35% in size
Method in brief: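 CellTiter-Glo luminescence, read 10 min after reagent addition, reports viability after a 72 hr compound exposure. Cells are an MV4-11 line made resistant to SYK inhibition, seeded at 500 per well onto compound-containing plates.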

[3] = Cellular viability qHTS for adrenocortical cancer (ACC) cell line SW-13 (AID 1963989); details: SW-13 ACC cells viability, CellTiter-Glo, 48 h; activity (max response): stronger effect = lower value; further: nearly all actives have a fitted effect of over 65% in size;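 on activity (max response): cells grown in serum-free medium with ITS supplement; on the % scale 0 is the no-effect control and ±100 the full control effect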
Method in brief: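 IC50 and maximal-response values come from four-parameter logistic fits of titration data. SW-13 cells in serum-free medium received compounds (up to 46 uM final) for 48 h before CellTiter-Glo luminescence.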

[4] = Cellular viability qHTS for adrenocortical cancer (ACC) cell line NCI-H295R (AID 1963990); details: CellTiter-Glo ATP luminescence, 48 h; series mostly up to 46.1 µM; further: nearly all actives have a fitted effect of over 60% in size
Method in brief: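 Adrenocortical carcinoma cells, suspended at 300 000 cells/mL in serum-free DMEM plus ITS, rested overnight before pin transfer of compound. After two days' incubation, ATP-dependent luminescence was recorded and curve-fitted.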
Potency means the concentration at half of the fitted maximal effect.

Row | SMILES | Potency [1] | Potency [2] | Potency [3] | Potency [4] | activity (max response) [3]
1 | CN[C@H]1CC[C@@H](c2ccc(Cl)c(Cl)c2)c2ccccc21 | 6.61 µM (active) | 7.42 µM (active) | 20.6 µM (active) and 28.2 µM (active) | 4.61 µM (active) and 8.91 µM (active) | –
2 | CC(=O)OCC1=C(C(=O)O)N2C(=O)[C@@H](NC(=O)Cc3cccs3)[C@H]2SC1 | inactive | inactive | – | inactive | 10.2% (inactive)
3 | NC(=O)c1ncn([C@@H]2O[C@H](CO)[C@@H](O)[C@H]2O)c1O | inactive | inactive | – | inactive | 14.2% (inactive) and 14.7% (inactive) and 8.98% (inactive)
4 | NC(=O)/C(=C/n1cnc(-c2cc(C(F)(F)F)cc(C(F)(F)F)c2)n1)c1cncnc1 | 0.132 µM (active) | 0.235 µM (active) | 3.98 µM (active) | 3.16 µM (active) | –
5 | CCN1CCN(Cc2ccc(Nc3ncc(F)c(-c4cc(F)c5nc(C)n(C(C)C)c5c4)n3)nc2)CC1 | 146 nM (active) and 148 nM (active) | 366 nM (active) and 417 nM (active) | 15.8 µM (active) | 4.47 µM (active) | –
6 | O=C(O)c1ccccc1C(=O)Nc1ccc(S(=O)(=O)Nc2nccs2)cc1 | inactive | inactive | – | inactive | -9.68% (inactive)
7 | CC(C)(C)CC(C)(C)c1ccc(O)c(-n2nc3ccccc3n2)c1 | inactive | inactive | – | inactive | 4.68% (inactive)
8 | CO[C@@H](C)Cn1c(=O)n(C)c2cnc3ccc(-c4cncc(C(C)(C)O)c4)cc3c21 | 0.082 µM (active) | 0.332 µM (active) | 3.55 µM (active) | 0.891 µM (active) | –
9 | CCC[C@H](N[C@H]1CCc2cc(F)cc(F)c2C1)C(=O)Nc1cn(C(C)(C)CNCC(C)(C)C)cn1 | 8.33 µM (active) | 9.2 µM (active) and 6.61 µM (active) | 14.1 µM (active) | 25.1 µM (active) | –
10 | c1ccc(Cn2c(-c3ccc(OCC(C4CCNCC4)n4c(-c5ccccc5)nc5ccccc54)cc3)nc3ccccc32)cc1 (stereo unspecified) | 5.25 µM (active) | 7.42 µM (active) | 25.1 µM (active) | 7.08 µM (active) | –
11 | COc1cc(C=C2CCC/C(=C\c3ccc(O)c(OC)c3)C2=O)ccc1O | 3.76 µM (active) | 3.35 µM (active) | 4.61 µM (active) | 7.31 µM (active) | –
12 | C[C@H]1[C@H](O)O[C@@H]2O[C@@]3(C)CC[C@H]4[C@H](C)CC[C@@H]1[C@@]24OO3 | 0.731 µM (active) | 0.731 µM (active) | 12.6 µM (active) | 3.55 µM (active) | –
13 | COc1cccc2c1C(=O)c1c(O)c3c(c(O)c1C2=O)C[C@@](O)(C(=O)CO)C[C@@H]3O[C@H]1C[C@H](N)[C@H](O)[C@H](C)O1 | 0.133 µM (active) | 0.299 µM (active) | 2.31 µM (active) and 891 nM (active) | 23.1 µM (active) and 7.08 µM (active) | –
14 | C=CC(=O)Nc1cccc(Nc2nc(Nc3ccc(Oc4ccnc(C(=O)NC)c4)cc3)ncc2F)c1 | 4.61 µM (active) and 2.63 µM (active) | 5.8 µM (active) and 4.17 µM (active) | 17.8 µM (active) | 17.8 µM (active) | –
15 | Nc1ccc(F)cc1NC(=O)c1ccc(CNC(=O)/C=C/c2cccnc2)cc1 | 1.66 µM (active) | 0.833 µM (active) | 11.2 µM (active) | 3.55 µM (active) | –
16 | C[N+]1(CC2COC(c3ccccc3)(C3CCCCC3)O2)CCCCC1 (stereo unspecified) | 13.3 µM (active) | 11.9 µM (active) | – | inactive | -27.2% (inactive)
17 | Cc1cccc(C)c1NC(=O)CN(CC(=O)O)CC(=O)O | inactive | inactive | – | inactive | 9.48% (inactive)
18 | CNC(=O)c1ccccc1Nc1nc(Nc2ccc3c(c2OC)CCC[C@@H](N2CCN(CCO)CC2)C3)ncc1Cl | 0.366 µM (active) | 0.58 µM (active) | 15.8 µM (active) | 2.82 µM (active) | –
19 | CC(=O)N[C@H]1[C@H](O[C@@H]2c3ccc(c(Cl)c3)Oc3cc4cc(c3O[C@@H]3O[C@H](CO)[C@@H](O)[C@H](O)[C@H]3NC(=O)CCCCCCCC(C)C)Oc3ccc(cc3Cl)C[C@H]3NC(=O)[C@H](N)c5ccc(O)c(c5)Oc5cc(O)cc(c5)[C@H](NC3=O)C(=O)N[C@H]4C(=O)N[C@H]3C(=O)N[C@@H]2C(=O)N[C@@H](C(=O)O)c2cc(O)cc(O[C@H]4O[C@H](CO)[C@@H](O)[C@H](O)[C@@H]4O)c2-c2cc3ccc2O)O[C@H](CO)[C@@H](O)[C@@H]1O | inactive | inactive | – | inactive | 11.6% (inactive)
20 | O=C(NO)c1cnc(N2C[C@H]3C[C@@H]2CN3c2cc(C(F)(F)F)ccn2)nc1 | 2.35 µM (active) | 2.35 µM (active) | 10 µM (active) | 2.82 µM (active) | –
21 | CNC(=O)[C@H]1O[C@@H](n2cnc3c(NCc4cccc(I)c4)nc(Cl)nc32)[C@H](O)[C@@H]1O | 14.8 µM (active) | 8.33 µM (active) | – | inactive | 2.68% (inactive)
22 | CC(C)(C)c1ccc(C(=O)CCCN2CCC(OC(c3ccccc3)c3ccccc3)CC2)cc1 | 13.3 µM (active) | 11.9 µM (active) | 13 µM (active) | 5.8 µM (active) | –

Row | SMILES | Potency [1] | Potency [2] | Potency [3] | Potency [4] | activity (max response) [3]
23 | C[C@]12CC[C@@H]3c4ccc(O)cc4C[C@@H](CCCCCCCCCS(=O)CCCC(F)(F)C(F)(F)F)[C@H]3[C@@H]1CC[C@@H]2O (stereo partly specified) | inactive | inactive | – | inactive | -10.5% (inactive)
24 | N#Cc1cc(NC(=O)C(=O)O)c(Cl)c(NC(=O)C(=O)O)c1 | inactive | inactive | – | inactive | 14% (inactive)
25 | O=C(O)c1ccccc1NCCc1ccccc1 | inactive | inactive | – | inactive | 9.86% (inactive)
26 | CC(C)OP(=O)(CP(=O)(OC(C)C)OC(C)C)OC(C)C | inactive | inactive | – | inactive | 9.07% (inactive)
27 | CCOc1ccc(NS(=O)(=O)c2ccc(N)cc2)nn1 | inactive | inactive | – | inactive | 7.51% (inactive)
28 | O=C([O-])C[O-].[Pt+2] | inactive | inactive | – | inactive | -1.3% (inactive)
29 | Oc1c(Cl)cc(Cl)c(Cl)c1Cc1c(O)c(Cl)cc(Cl)c1Cl | 8.41 µM (active) | 5.96 µM (active) | 1.84 µM (active) | 2.06 µM (active) | –
30 | Nc1c(NC/C=C\COc2cc(CN3CCCCC3)ccn2)c(=O)c1=O | inactive | inactive | – | inactive | 4.55% (inactive)
31 | CCCCCCCCCCCCCCCC[n+]1ccccc1 | 0.668 µM (active) | 0.668 µM (active) | 3.66 µM (active) | 5.8 µM (active) | –
32 | CCn1ccnc1CC1COc2ccccc2O1 (stereo unspecified) | inactive | inactive | – | inactive | 8.12% (inactive)
33 | O=[N+]([O-])c1ccc(-c2nc(-c3ccc(F)cc3)c(-c3ccncc3)[nH]2)cc1 | 14.8 µM (active) and 5.17 µM (active) | inactive and 9.34 µM (active) and 2.06 µM (active) | – | inactive | -1.63% (inactive)
34 | CC[C@]1(O)C[C@@H]2CN(CCc3c([nH]c4ccccc34)[C@@](C(=O)OC)(c3cc4c(cc3OC)N(C)[C@H]3[C@@](O)(C(=O)OC)[C@H](OC(C)=O)[C@]5(CC)C=CCN6CC[C@]43[C@@H]65)C2)C1 | 211 nM (active) and 36.6 nM (active) | inactive and 94.4 nM (active) and 18.4 nM (active) | 25.9 nM (active) and 92 nM (active) | 116 nM (active) and 291 nM (active) | –
35 | CCCCCCCCCCCCCCCCCCOCC(O)CO (stereo unspecified) | inactive | inactive | – | inactive | 15% (inactive)
36 | Nc1ccc(/C=C/C(=O)NCc2cc3cc(-c4ccc(C(=O)N5CCC(F)(F)CC5)cc4)cc(-c4ccc(F)cc4)c3o2)cn1 | 148 nM (active) and 184 nM (active) | 0.206 µM (active) | 1.12 µM (active) | 1 µM (active) | –
37 | CCOC(=O)[C@H](CCc1ccccc1)N[C@@H](C)C(=O)N1[C@H](C(=O)O)C[C@@H]2CCC[C@@H]21 | inactive | inactive | – | inactive | 3.72% (inactive) and 7.5% (inactive)
38 | O=C(/C=C/C#Cc1cccc(NS(=O)(=O)c2ccccc2)c1)NO | 0.407 µM (active) | 0.363 µM (active) | 8.02 µM (active) | 3.19 µM (active) | –
39 | CN(C)Cc1ccc(S(=O)(=O)n2ccc(/C=C/C(=O)NO)c2)cc1 | 3.32 µM (active) | 2.35 µM (active) | 12.6 µM (active) | 3.16 µM (active) | –
40 | CCCCC(=O)OCC(=O)[C@]1(O)Cc2c(O)c3c(c(O)c2[C@@H](O[C@H]2C[C@H](NC(=O)C(F)(F)F)[C@H](O)[C@H](C)O2)C1)C(=O)c1c(OC)cccc1C3=O | 0.148 µM (active) | 0.209 µM (active) | 2.82 µM (active) | 3.55 µM (active) | –
41 | CC(C)(O)c1coc(S(=O)(=O)NC(=O)Nc2c3c(cc4c2CCC4)CCC3)c1 | inactive | inactive | – | inactive | 5.8% (inactive)
42 | CCN1C(=O)N2Cc3cc(OC)cc(OC)c3[C@@H](C)C=C2C12CCN(Cc1cc(C)cc(C)c1)CC2 | 18.6 µM (active) | 14.8 µM (active) | 28.2 µM (active) | 25.1 µM (active) | –
43 | C1=C/COCc2cc(ccc2OCCN2CCCC2)Nc2nccc(n2)-c2cccc(c2)COC/1 | inactive and 118 nM (active) | inactive and 130 nM (active) | 4.47 µM (active) | 5.01 µM (active) | –
44 | Nc1ccc(S(=O)(=O)Nc2cnc3ccccc3n2)cc1 | inactive | inactive | – | inactive | 8.58% (inactive)
